# In PubChem BioAssay (NCATS):
# Results filed as inconclusive are left out. Where a call stands in place of a potency, no number is given. Active and inactive are the calls of the source. Calls come from the whole dose curve; as a rule, active = well fitted inhibition curve with a large enough effect; inconclusive = small, poorly fitted or top-dose-only effect; inactive = flat fitted curve, though single readings scatter. Bridge positions count the residues as written; N and C are the ends. Peptide text beside a SMILES is read from it.
# Target: Luciferin 4-monooxygenase (Photinus pyralis) (UniProt P08659)
# Assay: Biochemical firefly luciferase enzyme assay for NPC (AID 624030);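 note: purified P. pyralis luciferase at 10 nM with luciferin and ATP substrate; nearly all actives have a fitted effect of over 70% in size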
# Conditions: purified P. pyralis luciferase, luminescence, 5 min; series mostly up to 58.6 µM
# How it was run: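 Direct inhibition of firefly luciferase enzyme (10 nM final, 50 mM Tris Acetate) assessed by luminescence within 5 minutes. Percent activity scaled between DMSO and PTC124 positive control, with concentration-effect curves classified by fit quality and response.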
# Luciferin 4-monooxygenase (Photinus pyralis), sequence (P08659 whole entry, looked up): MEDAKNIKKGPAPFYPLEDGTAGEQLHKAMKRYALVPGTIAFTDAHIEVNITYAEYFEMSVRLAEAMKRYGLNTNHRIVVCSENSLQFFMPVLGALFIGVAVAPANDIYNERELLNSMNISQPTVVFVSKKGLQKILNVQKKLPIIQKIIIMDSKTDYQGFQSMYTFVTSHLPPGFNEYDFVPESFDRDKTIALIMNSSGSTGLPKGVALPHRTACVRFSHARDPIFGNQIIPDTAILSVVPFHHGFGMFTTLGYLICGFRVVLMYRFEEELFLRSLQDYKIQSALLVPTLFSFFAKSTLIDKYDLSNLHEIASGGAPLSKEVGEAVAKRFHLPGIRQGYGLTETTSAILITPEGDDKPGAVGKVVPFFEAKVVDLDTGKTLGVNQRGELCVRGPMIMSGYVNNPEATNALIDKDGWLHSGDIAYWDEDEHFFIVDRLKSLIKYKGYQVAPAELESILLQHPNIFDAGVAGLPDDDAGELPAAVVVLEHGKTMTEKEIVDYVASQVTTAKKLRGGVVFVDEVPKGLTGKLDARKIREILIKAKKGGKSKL
row,SMILES,Potency
1,CCN1CCN(C(=O)N[C@H](C(=O)N[C@@H]2C(=O)N3[C@@H](C(=O)O)C(C)(C)S[C@@H]23)c2ccccc2)C(=O)C1=O,inactive
2,C/C(=C(/CCOC(=O)c1ccccc1)SS/C(CCOC(=O)c1ccccc1)=C(\C)N(C=O)Cc1cnc(C)nc1N)N(C=O)Cc1cnc(C)nc1N,inactive
3,CCC(C)C1OC2(C=CC1C)CC1CC(C/C=C(/C)C(OC3CC(OC)C(OC4CC(OC)C(NC(C)=O)C(C)O4)C(C)O3)C(C)/C=C\C=C3\COC4C(O)C(C)=CC(C(=O)O1)C34O)O2 (centres undefined),inactive
4,CO/N=C(\C(=O)N[C@@H]1C(=O)N2C(C(=O)OCOC(=O)C(C)(C)C)=C(C)CS[C@H]12)c1csc(N)n1,inactive
5,CC[C@H](c1ccccc1)c1noc(CCN(CC)CC)n1,inactive
6,CC/C=C(/C(=O)N[C@@H]1C(=O)N2C(C(=O)OCOC(=O)C(C)(C)C)=C(COC(N)=O)CS[C@H]12)c1csc(N)n1,inactive
7,CO[C@@H]1[C@@H](OC2OC(C)C(OC3CC(C)(O)C(O)C(C)O3)C(N(C)C)C2O)[C@@H](CC=O)C[C@@H](C)[C@@H](OC2CCC(N(C)C)C(C)O2)/C=C/C=C/C[C@@H](C)OC(=O)C[C@H]1OC(C)=O (some centres undefined),inactive
8,O=CC(O)C(O)C(O)C(O)CO (centres undefined),inactive
9,CC(=O)O[C@H](C)OC(=O)[C@@H](C)c1ccc(-c2ccccc2)c(F)c1,inactive
10,CC/C(O)=N/S(=O)(=O)c1ccc(-c2c(-c3ccccc3)noc2C)cc1,inactive
11,CCO[C@@H](Cc1ccc(OCCc2ccc(OS(C)(=O)=O)cc2)cc1)C(=O)O,inactive
12,COc1cc2c(c(OC)c1OC)-c1c(cc3c(c1OC)OCO3)CC(C)C(C)(O)C2 (centres undefined),inactive
13,COc1cc([C@@H]2c3cc4c(cc3[C@@H](O[C@@H]3O[C@H]5CO[C@H](C)O[C@H]5[C@H](O)[C@@H]3O)[C@H]3COC(=O)[C@H]23)OCO4)cc(OC)c1OP(=O)(O)O,inactive
14,NCCCCC(NC(=O)C1CCCN1C(=O)C1CSSCC(N)C(=O)NC(Cc2ccccc2)C(=O)NC(Cc2ccccc2)C(=O)NC(CCC(N)=O)C(=O)NC(CC(N)=O)C(=O)N1)C(=O)NCC(N)=O (centres undefined) (H-CFFQNCPKG-NH2; disulfide 1-6; configuration not given here),inactive
15,CO/N=C(\C(=O)N[C@@H]1C(=O)N2C(C(=O)[O-])=C(C[n+]3cccc4c3CCCC4)CS[C@H]12)c1csc(N)n1,inactive
16,CC(=O)C[C@H]1[C@H](O[C@H]2[C@H](OC(C)C(=O)N[C@@H](C)C(=O)N[C@H](CCC(=O)N[C@@H](CCCCN)C(=O)N[C@H](C)C(=O)O)C(N)=O)[C@@H](NC(=O)O)C(O)O[C@@H]2CO)O[C@H](CO)[C@@H](O)[C@@H]1O (some centres undefined),inactive
17,CCC(=O)C(Cc1ccccc1)(Cc1ccccc1)CC(C)N(C)C (centres undefined),inactive
18,NC(N)=NCCCC(N)C(=O)O (centres undefined),inactive
19,CO[C@]1(NC(=O)Cc2cccs2)C(=O)N2C(C(=O)O)=CC(COC(N)=O)S[C@H]21 (some centres undefined),inactive
20,COc1ccc2c(C(=S)N(C)CC(=O)O)cccc2c1C(F)(F)F,inactive
21,O=C1C=C(CO)OCC1=O,inactive
22,O=S(=O)(O)OCC1OC(OC2(COS(=O)(=O)O)OC(COS(=O)(=O)O)C(OS(=O)(=O)O)C2OS(=O)(=O)O)C(OS(=O)(=O)O)C(OS(=O)(=O)O)C1OS(=O)(=O)O (centres undefined),inactive
23,CCN1CCC[C@@H]1CNC(=O)c1cc(S(=O)(=O)CC)ccc1OC,inactive
24,CC(C)(S)C(=O)NC(CS)C(=O)O (centres undefined),inactive
25,O=C1O[C@H]2[C@@H](OC(O)[C@@H]2O)[C@H]1O (some centres undefined),inactive
26,CC[C@@H]1OC(=O)C[C@H](O)[C@@H](C)[C@@H](O[C@H]2O[C@@H](C)[C@H](O[C@@H]3C[C@](C)(O)[C@H](O)[C@@H](C)O3)[C@@H](N(C)C)[C@@H]2O)[C@@H](C=O)C[C@@H](C)C(=O)/C=C/C(C)=C[C@@H]1CO[C@H]1O[C@@H](C)[C@H](O)[C@H](OC)[C@@H]1OC,inactive
27,COc1cc(/C=C/C(=O)O[C@H]2CC[C@]34C[C@]35CC[C@]3(C)[C@@H]([C@H](C)CCC=C(C)C)CC[C@@]3(C)C5CCC4C2(C)C)ccc1O (some centres undefined),inactive
28,CCCCC/C=C/C/C=C/CCCCCCCC(=O)NC(C)c1ccccc1 (centres undefined),inactive
29,CSCC[C@H](NC(=O)[C@@H](Cc1ccc(O[S+](=O)([O-])O)cc1)NC(=O)[C@H](N)CC(=O)O)C(=O)NCC(=O)N[C@@H](Cc1c[nH]c2ccccc12)C(=O)N[C@H](CCSC)C(=O)N[C@H](CC(=O)O)C(=O)N[C@@H](Cc1ccccc1)C(N)=O,inactive
